Results taken from publication PMC5540273 (PLoS ONE, 2017).

What follows are molecules tested on CSNK1A1L. Settings: concentration: 1 μM, replicates: in singlicate; n = 1.
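Also: KINOMEscan kinase panel screen.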

Compound | %Inh [%]
O=C(Nc1n[nH]c2nc(-c3ccccc3O)ccc12)C1CC1 [SB-711880] | 76
CN(c1ccc(NC(=O)N2CCN(CCCN3CCOCC3)CC2)cc1)c1ccnc(Nc2ccc(CS(C)(=O)=O)cc2)n1.Cl [GW830899] | 79
CCOc1nccc(-c2c(-c3ccc(F)cc3)ncn2C2CCNCC2)n1 [SB-249175] | 45
O=C(Nc1n[nH]c2nc(-c3cccc(O)c3)ccc12)C1CC1 [SB-711805] | 6
Cc1ccc(NC(=O)c2ccnc(N3CCCCC3)c2)cc1-c1ccc(C(=O)NCC2CC2)cc1 [GW775610] | 20
Cc1cccc(Nc2nc(NCCN)ncc2C(N)=O)c1 [GSK1292139] | 76
CN(c1ccc(F)c(NC(=O)c2cccc(OC(C)(C)C#N)c2Cl)c1)c1ccc2nc(NC(=O)C3CC3)sc2n1 | 14
Cc1ccc(NC(=O)c2ccc(Cl)c(Cl)c2)cc1-c1ccc(C(=O)Nc2ccncc2)cc1 [GSK1398460] | 8
O=C(Nc1n[nH]c2nc(-c3ccccc3)ccc12)C1CC1 [SB-708999] | 15
CCNC(=O)/C=C/c1n[nH]c2cc(Sc3ccccc3C(=O)NC)ccc12 | 0
COc1ccc(C)c(Nc2ccnc(Nc3ccc(-c4cnc[nH]4)cc3)n2)c1.Cl [GW784041] | 2
Cc1nn2c(=O)cc(N3CCO[C@H](C)C3)nc2n1Cc1cccc(Cl)c1Cl [GSK2373693] | 0
c1ccc(Oc2ccc(Nc3ccnc4cc(-c5ccc(CN6CCCCC6)o5)ccc34)cc2)nc1 [GW567143] | 12
COC(=O)Nc1nc2cc(Oc3ccc(NC(=O)Nc4cccc(SC)c4)cc3)ccc2[nH]1.Cl [GW697999] | 6
CC(C)NCC(Cc1ccccc1)NC(=O)c1cc(Br)c(-c2ccnc3[nH]ccc23)s1.Cl.Cl (stereo not shown) [GSK1383281] | 5
N#Cc1cnc2cc(-c3cnc(CNCCN4CCOCC4)s3)ccc2c1Nc1ccc(Oc2ccccc2)cc1 [GW664114] | 7
Cc1cc(-c2c(-c3ccc(F)cc3)ncn2CCCN2CCOCC2)nc(N)n1 [SB-222517] | 0
CN(C)CCNS(=O)(=O)c1ccc(-c2ccnc3[nH]ccc23)cc1 [GSK977620] | 16
CN(c1ccc(NC(=O)Nc2cccc(Cl)c2)cc1)c1ccnc(N)n1.Cl [GW830707] | 0

Compound | %Inh [%]
Cl.O=C(Nc1ccc(Oc2ccc3[nH]c(NC(=O)c4ccco4)nc3c2)cc1)Nc1cc(C(F)(F)F)ccc1F [GW683134] | 0
Cl.Cl.NC(CNC(=O)c1cc(Br)c(-c2ccnc3[nH]ccc23)s1)c1ccccc1 (stereo not shown) [GSK1322949] | 47
COc1ccc(C2=C(Nc3cccc(O)c3)C(=O)NC2=O)cc1 [SB-390766] | 7
Nc1cccc(-c2ccc3c(N)n[nH]c3c2)c1 [GSK2193613] | 13
Cl.Cl.NCC(NC(=O)c1cc(-c2cccnc2)c(-c2ccnc3[nH]ccc23)s1)c1ccccc1 (stereo not shown) [GSK1323434] | 77
COc1ccc(NC(=O)c2ccoc2)cc1-c1ccc(C(=O)NCC2CC2)cc1 [GW810437] | 8
CC(C)(C)c1ccc(C(=O)Nc2cn3cc(-n4ccnc4)ccc3n2)cc1 | 34
Cc1ccc(Nc2ccnc(Nc3ccc(C)c(F)c3)n2)cc1O.Cl [GW582868] | 12
Cc1ccc(NC(=O)c2cccc(N3CCCCC3)c2)cc1-c1ccc(C(=O)NCC2CC2)cc1 [GSK1917008] | 18
COc1cccc(C2=C(Nc3cccc(O)c3)C(=O)NC2=O)c1 [SB-390771] | 10
CSc1ccc(NC2=C(c3ccc(Cl)cc3)C(=O)NC2=O)cc1 [SB-317658] | 0
Cc1cc(-c2ccnc(Nc3cccc(C#N)c3)n2)cc(C)c1O [GSK1440913] | 30
O=C(Nc1n[nH]c2cc(-c3cccs3)ccc12)C1CC1 [SB-731284] | 0
CCn1cnc2c(NCc3ccccc3)ncnc21 [SKF-96418] | 0
Cn1cc(-c2ccc3c(c2)CCN3C(=O)Cc2cc(F)cc(F)c2F)c2c(N)ncnc21 [GSK2634140] | 17
O=C(O)C(F)(F)F.O=c1[nH]ccc2nc(N[C@@H]3CCNC3)nc(Nc3ccc4c(c3)S(=O)(=O)CC4)c12 [GSK2181306] | 90
COc1cccc(NC(=O)NCCNc2ccnc(Nc3ccc(F)cc3)n2)c1 [GSK1379879] | 0
CN1CCN(Cc2ccc(NC(=O)Nc3ccc(N(C)c4ccnc(Nc5ccc(CS(C)(=O)=O)cc5)n4)cc3)cc2)CC1.Cl [GW827654] | 0
